In PubChem BioAssay (NCI) one finds growth data, which are given here for 14 molecules.

Each structure is given as a SMILES string. Compounds without any hit were thinned out: in the full panel of roughly 83,000, 20% have a hit.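 Percent growth is the endpoint: 0 to 100 indicates growth inhibition (40 means 60% inhibition), 0 means no net growth, and negative values indicate cell death.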 A number with no mark means an inactive call. Calls of active or inactive are those of the source. How the source made its calls: active means growth percent below 10; inactive means the rest.

Assay in all cases: NCI-60 one-dose screen, 48 h (100 = growth as untreated, 0 = no growth, -100 = all killed)
In one experiment the test system is NCI-H23 lung. To be noted: 10 µM unless noted.
Another experiment relates to NCI-H226 lung. Conditions: 10 µM unless noted.
Another experiment has as its system NCI-H322M lung. Conditions: 10 µM unless noted.
In another experiment the test system is HOP-62 NSCLC. Conditions: 10 µM unless noted.
The next experiment deals with NCI-H460 lung. To be noted: 10 µM unless noted.
A further experiment concerns HOP-92 NSCLC. To be noted: 10 µM.
The next experiment has as its system A549/ATCC NSCLC. Conditions: 10 µM unless noted.
A further experiment relates to 786-0 renal. To be noted: 10 µM unless noted.
In another experiment the test system is COLO 205 colon. Conditions: 10 µM unless noted.
The next experiment concerns NCI-H522 lung. To be noted: 10 µM unless noted.

In the case of `C=C(C)[C@@H]1CC[C@]2(COCCCNCCC#N)CC[C@]3(C)[C@H](CC[C@@H]4[C@@]5(C)CC[C@H](OCCCNCCC#N)C(C)(C)[C@@H]5CC[C@]43C)[C@@H]12`, the growth in the experiment on NCI-H23 lung was 33.4%; in the experiment on NCI-H226 lung it was 48.8%; in the experiment with NCI-H322M lung it was 105%; in the experiment with HOP-62 NSCLC it was 75.6%; in the experiment with NCI-H460 lung, 41.8%; in the experiment with HOP-92 NSCLC it was 49.7%. Besides, the growth is 59.2% in the experiment on A549/ATCC NSCLC, 59.8% in the experiment on 786-0 renal and 61.8% in the experiment with COLO 205 colon.
For `Cc1ccc2c(c1)C(=O)/C(=C/c1cccc(F)c1)S2`, the growth with NCI-H23 lung is 101%; in the experiment with NCI-H226 lung, 88.5%; in the experiment with NCI-H322M lung it was 98.2%; with HOP-62 NSCLC, 109%; in the experiment with NCI-H460 lung, 105%; with NCI-H522 lung, 93.2%. Moreover, the values for the growth in the experiment with A549/ATCC NSCLC, in the experiment on 786-0 renal and with COLO 205 colon were 107%, 103% and 112%, respectively.
For the molecule `Cc1cccc2c3c(sc12)C(c1ccc(F)cc1)C(C#N)=C(/N=C/c1ccc(Cl)cc1)O3` (stereo unspecified), the growth in the experiment on NCI-H23 lung was 19.1%; in the experiment on NCI-H226 lung, 29.9%; in the experiment with NCI-H322M lung, 47.4%; with HOP-62 NSCLC, 28%; in the experiment on NCI-H460 lung, 5.27% (active); in the experiment on NCI-H522 lung, -53% (active). Besides, the results for the growth in the experiment with A549/ATCC NSCLC, in the experiment with 786-0 renal and in the experiment on COLO 205 colon were 21.7%, 25.6% and -49% (active), respectively.
Regarding `CCCn1cnc2c(c1=N)C(c1ccc(OC)cc1)c1sc3c(CC)cccc3c1O2` (stereo unspecified), the growth was 18.9% with NCI-H23 lung; 57% in the experiment on NCI-H226 lung; 37.6% in the experiment on NCI-H322M lung; 38.8% with HOP-62 NSCLC; 10.1% with NCI-H460 lung; -14.3% (active) in the experiment on NCI-H522 lung. For the same molecule, the growth in the experiment on A549/ATCC NSCLC was 40.6%; in the experiment on 786-0 renal it was 32.3%; in the experiment with COLO 205 colon, 13.9%.
In the case of `COc1cc(OC)cc(C(=O)Nc2sc3c(c2C(N)=O)CCC(=O)C3)c1`, the growth is 19.1% with NCI-H23 lung; 86% in the experiment on NCI-H226 lung; 98.6% in the experiment on NCI-H322M lung; 60% in the experiment with HOP-62 NSCLC; 57.9% in the experiment with NCI-H460 lung; 5.02% (active) in the experiment with NCI-H522 lung. For the same molecule, the growth in the experiment with A549/ATCC NSCLC was 95.8%; with 786-0 renal, 85%; with COLO 205 colon, 47.2%.
Regarding `N/C(=N\C(N)=N\c1nc2ccccc2s1)c1ccncc1Cl`, the growth with NCI-H23 lung is 33.9%; in the experiment on NCI-H226 lung it was 67.8%; in the experiment on NCI-H322M lung it was 80.6%; with HOP-62 NSCLC, 51.6%; in the experiment with NCI-H460 lung it was 23.4%; in the experiment with NCI-H522 lung it was 18.4%. Besides, the growth is 71% in the experiment with A549/ATCC NSCLC, 42.7% in the experiment with 786-0 renal and 50.4% in the experiment with COLO 205 colon.
Take `O=C(Nc1cccc(Cl)c1)Nc1nc2ccc([N+](=O)[O-])cc2o1`: the growth was 12.6% in the experiment with NCI-H23 lung; 29% in the experiment with NCI-H226 lung; 17.4% in the experiment on NCI-H322M lung; 22.2% in the experiment on HOP-62 NSCLC; 7.51% (active) in the experiment on NCI-H460 lung; -0.721% (active) in the experiment with NCI-H522 lung. Moreover, the growth with A549/ATCC NSCLC is 17.2%; with 786-0 renal, 28%; with COLO 205 colon, -5.17% (active).
In the case of `CN1c2ccccc2Sc2cc(C=C(C#N)C#N)ccc21`, the growth in the experiment with NCI-H23 lung is 89.3%; in the experiment on NCI-H226 lung, -31.4% (active); in the experiment with NCI-H322M lung, 97.3%; with HOP-62 NSCLC it was 90.4%; with NCI-H460 lung, 97.9%; with NCI-H522 lung, 91.8%. In addition, the growth was 98% with A549/ATCC NSCLC, 105% in the experiment with 786-0 renal and 108% in the experiment on COLO 205 colon.
With `CCOC(=O)c1c(Nc2ccccc2)nn2c(-c3ccc(Cl)cc3)ccnc12`, the growth is 73.4% in the experiment with NCI-H23 lung; 58.6% in the experiment on NCI-H226 lung; 86.5% with NCI-H322M lung; 56.7% in the experiment with HOP-62 NSCLC; 44.1% in the experiment with NCI-H460 lung; 79.7% in the experiment on NCI-H522 lung. The growth is 70.4% in the experiment with A549/ATCC NSCLC, 64.7% with 786-0 renal and 82.1% in the experiment on COLO 205 colon.
For `COc1ccccc1-n1cc(C#N)c(N)c1C(=O)c1ccc(C)cc1`, the growth in the experiment on NCI-H23 lung is 89.4%; with NCI-H226 lung it was 98.4%; with NCI-H322M lung it was 90.8%; in the experiment on HOP-62 NSCLC it was 77.7%; in the experiment on NCI-H460 lung, 101%; in the experiment on NCI-H522 lung, 64%. Also, the growth with A549/ATCC NSCLC was 89.8%; in the experiment with 786-0 renal it was 94.8%; in the experiment on COLO 205 colon, 95.6%.
`COc1cc(C2N=C(NNc3ccccc3)NC(C)=C2C(C)=O)ccc1O` (stereo unspecified): the growth in the experiment with NCI-H23 lung is 96.7%; in the experiment on NCI-H226 lung, 86.5%; in the experiment with NCI-H322M lung, 88.1%; with HOP-62 NSCLC, 82%; with NCI-H460 lung, 106%; in the experiment on NCI-H522 lung, 78.5%. Also, the growth was 95.5% with A549/ATCC NSCLC, 102% in the experiment on 786-0 renal and 113% in the experiment with COLO 205 colon.
With `N#Cc1cccc(/C(N)=N/C(N)=N/c2nc3ccccc3s2)c1`, the growth in the experiment on NCI-H23 lung is 27.7%; in the experiment with NCI-H226 lung it was 72%; in the experiment on NCI-H322M lung, 48.5%; in the experiment on HOP-62 NSCLC, 45%; in the experiment with NCI-H460 lung, 22%; in the experiment with NCI-H522 lung it was 3.75% (active). The figures for the growth with A549/ATCC NSCLC, in the experiment with 786-0 renal and with COLO 205 colon were 60.8%, 46% and 17.4%, respectively.
With `Cc1cccc2c3c(sc12)C(c1ccc(Cl)cc1)c1c(nc(CC(=O)Nc2ccccc2)[nH]c1=O)O3` (stereo unspecified), the growth with NCI-H23 lung is 55.1%; with NCI-H226 lung, 65.4%; in the experiment with NCI-H322M lung, 76.5%; with HOP-62 NSCLC it was 59.8%; with NCI-H460 lung, 42.1%; in the experiment on NCI-H522 lung it was 26.9%. Also, the figures for the growth with A549/ATCC NSCLC, in the experiment on 786-0 renal and in the experiment on COLO 205 colon were 62.6%, 75.9% and 101%, respectively.
On to `COc1ccc(/C=C/C(=O)c2cc(S(N)(=O)=O)c(OC)cc2OC)cc1`, for which the growth with NCI-H23 lung is 74.7%; in the experiment on NCI-H226 lung it was 100%; in the experiment with NCI-H322M lung, 77.2%; in the experiment on HOP-62 NSCLC, 83%; with NCI-H460 lung, 69.8%; with NCI-H522 lung, 78%. In addition, the growth in the experiment on A549/ATCC NSCLC was 84.3%; in the experiment with 786-0 renal, 88.1%; in the experiment with COLO 205 colon, 92.6%.
